# Screens from PubChem BioAssay.
# FBPA coupling cs: inhibits coupling enzyme system, counter-screen for aldolase hits; activity change, negative = inhibition, % at 58.2 µM, hits read low; actives 0.67% (n = 290,000); coupling enzyme system counterscreen, AmpLite Red fluorescence; in the data active means activity change below about -30%
#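 Final compound at 57.5 uM, incubated 10 min at RT with coupling enzyme reagent (glyceraldehyde-3-phosphate), then 20 min with substrate and AmpLite Red detection. Fluorescence read at 525/598 nm; tests interference with the coupling assay, not aldolase inhibition.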
# Tau fluor counter: counter-screen for tau fibril formation inhibitors. actives 0.93% (n = 280,000). tau K18 P301L Alexa594 fluorescence, heparin fibrillization. Potency, µM (titrated, usually from 57.7 µM), for inactives: at the highest dose activity change, negative = decrease. AID 1463; further: potency means the concentration at half of the fitted maximal effect; nearly all actives have a fitted effect of over 55% in size
#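 Human K18 P301L tau (15 uM unlabeled plus 0.24 uM Alexa 594-labeled, final) in 100 mM sodium acetate pH 7 was mixed with compound and 20 uM heparin and incubated 6 hr at 37 C.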
# Tau fibril FP: blocks human tau fibril formation measured by polarization. P10636. K18 P301L tau heparin fibrillization, Alexa594 FP, 6 h. Potency, µM (titrated, usually from 57.7 µM), for the others: top-dose activity, negative = inhibition, actives largely listed as inhibitors. actives 0.39% (n = 280,000); further: potency means the concentration at half of the fitted maximal effect; nearly all actives have a fitted effect of over 55% in size
# Target sequence (P10636 561-689 P618L limits assumed): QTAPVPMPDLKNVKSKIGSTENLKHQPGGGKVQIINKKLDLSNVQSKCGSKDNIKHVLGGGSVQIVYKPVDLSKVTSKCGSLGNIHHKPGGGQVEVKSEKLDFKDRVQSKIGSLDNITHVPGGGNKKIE
#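 Quantitative HTS format: compounds meet 15 uM recombinant K18 P301L tau and Alexa 594-tau tracer in 100 mM sodium acetate pH 7; 20 uM heparin triggers fibrillization at 37 C over 6 hr; FP gives the signal.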
# Tau ThT inhib: tau fibrillization inhibition (ThT binding); P10636; recombinant tau K18 P301L, heparin-induced fibrillization, ThT fluorescence; Potency, µM (series often up to 57.4 µM), inactives show at the highest dose activity, negative = inhibition, actives largely listed as inhibitors; actives 2.1% (n = 270,000); AID 1460; further: potency means the concentration at half of the fitted maximal effect; nearly all actives have a fitted effect of over 55% in size
#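 Fibril formation assay: tau K18 P301L at 15 uM with trace Alexa 594 label, heparin inducer 20 uM, pH 7 sodium acetate buffer, 37 C for 6 hr; endpoint ThT signal.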
# An asterisk follows results filed as active; ? = inconclusive; nt = no result shown; [ ] = another dose, or the depositor's remark. Most compounds without a hit are left out; they make up all but 2.7% or so of the library. Unless noted, the call rests on the fitted dose curve; in most records, active means well fitted curve in the direction sought with a large enough effect; inconclusive means small, poorly fitted or top-dose-only effect, or another doubt; inactive means no such curve, though single readings can be large; an effect the other way counts as inactive or inconclusive. On the % scale 0 is the no-effect control and ±100 the full control effect.
SMILES,FBPA coupling cs,Tau fluor counter,Tau fibril FP,Tau ThT inhib
COc1ccc(OC)c(NC(=O)Nc2cccc(OCc3cc(=O)n4cc(C)ccc4n3)c2)c1,nt,12.6µM*[quencher],?,?
COCCNC(=O)CSc1nc2cc(OC)c(OC)cc2c(=O)n1Cc1ccc(OC)cc1,0.0,-2.6%,-7.5%,3.9%
C=CCc1cccc(/C=N/c2ncccc2O)c1O,-42.8*,-7.9%,-3.3%,?
Cc1[nH]n(C2=NCCS2)c(=O)c1N=Nc1cccc(C(F)(F)F)c1,5.9,-16.2%,4.6%,12.6µM*
CCOc1ccccc1C(=O)Nc1ccc2nc(N(CC)CC)cc(C)c2c1,nt,-21.9%,-2.5%,?
CCc1ccc(Sc2cc(C(=O)O)c3ccccc3n2)cc1,nt,-5.5%,-5.9%,-2.8%
Cc1cc(OC(C)C)nc(-c2ccccc2O)n1,-0.8,-15.4%,?,?
Cc1ccc(NS(=O)(=O)c2ccc3c(c2)[C@H]2C=CC[C@H]2[C@@H](c2ccc(F)cc2)N3)cc1C,nt,?,-0.5%,?
C/C(Cn1nnc([N+](=O)[O-])n1)=N\NC(=O)c1ccccc1,-40.2*,-3.1%,-2.3%,-5.8%
COC(=O)c1ccc(-c2nc3cc(N)ccc3o2)cc1,-0.4,-17.5%,13.4%,5.01µM*
NC(=O)CC(NC(=O)c1ccccc1)c1ccc(NCc2ccccc2)c([N+](=O)[O-])c1 (stereo not drawn),-0.3,-27.6%,-3.0%,12.6µM*
O=C(NC1CC(=O)N(c2ccccc2)C1)C1CCCCC1 (stereo not drawn),nt,-2.9%,-11.2%,-1.7%
COc1cc(CNc2ccc(N3CCCC3)cc2)ccc1OCc1ccccc1,-20.4,?,?,5.01µM*
Cc1cc(/C=C2\SC(=S)NC2=O)c(C)n1-c1cccc(O)c1,0.3,?,14.4%,15.8µM*
CCc1ccc(NC(=O)C(=O)NCC(c2ccc3c(c2)OCO3)N2CCOCC2)cc1 (stereo not drawn),nt,-0.1%,-12.1%,-0.3%
CCCNC(=O)Nc1cc(OCC)c(N2CCOCC2)cc1OCC,-52.7*,-12.3%,-6.7%,-3.6%
CCc1ccc(NC(=O)CN2C(=O)C3(SCC(=O)N3c3ccccc3)c3ccccc32)cc1 (stereo not drawn),nt,-22.7%,-18.0%,6.1%
O=S(=O)(O/N=C1\CCCc2ccccc21)c1ccccc1,0.8,-8.4%,-6.3%,-8.6%
CCc1nn(CC(=O)Nc2ccc(NC(C)=O)cc2)c(=O)c2cc3sccc3n12,nt,4.5%,0.8%,?
Cc1ccc(-c2csc(NC(=O)c3cccc([N+](=O)[O-])c3)n2)cc1,5.3,-24.3%,-7.5%,-10.4%
O=S(=O)(c1cccc(Cl)c1)c1nnn2c1nc(NCc1ccc3c(c1)OCO3)c1sccc12,nt,-19.9%,?,18.0%
CCOc1ccc(N2C(=O)/C(=C\c3ccc(O)c(OC)c3)S(=O)(=O)C2c2cccc([N+](=O)[O-])c2)cc1 (stereo not drawn),2.5,31.6µM*[quencher],8.1%,?
COc1cc(/C=N/NC(=S)NC2CC3CC2C2C=CCC32)ccc1O (stereo not drawn),-0.1,11.2µM*[quencher],12.7%,?
CCn1c(=O)c2cc(C(=O)NCc3ccc(F)cc3Cl)sc2c2ccccc21,nt,0.3%,5.0%,3.6%
S=C(Nc1ccc2nsnc2c1)N1CCCCC1,-28.8,-15.2%,?,?
SMILES,FBPA coupling cs,Tau fluor counter,Tau fibril FP,Tau ThT inhib
Cc1cccc(NC(=O)CSCc2nc3c(nnn3Cc3ccc(F)cc3)c(=O)[nH]2)c1C,2.6,11.8%,3.1%,12.4%
O=C(O)CCC[C@H](O)\C=C/C=C/C=C/[C@H](O)C/C=C\CCCCCO,2.7,-1.0%,1.1%,-0.7%
COc1ccc(N2CCN(CCC3Oc4cc([N+](=O)[O-])ccc4NC3=O)CC2)cc1 (stereo not drawn),1.3,?,13.2%,7.94µM*
CN(C)c1ccc2c(-c3ccccc3)c3ccc(=[N+](C)C)cc-3oc2c1,20.3,nt,nt,nt
CC(=O)Nc1ccc(N=NN2CCOCC2)cc1,-2.0,-27.3%,-11.3%,10µM*
C=CCNc1nc(-c2c(C)nc3ncccn23)cs1,0.1,nt,nt,nt
CCN(CC)c1ccc(/C=N/NC(=O)c2ccoc2C)cc1,-11.0,?,-2.7%,10µM*
Cc1cc(NS(=O)(=O)c2ccc(Nc3nc(-c4sc(N)nc4C)cs3)cc2)no1,-11.5,?,?,20µM*
O=C(c1ccc2c3c(cccc13)CC2)C1CCCN(Cc2cccnc2)C1 (stereo not drawn),-0.6,-9.5%,-1.1%,-14.1%
O=C(Nc1cccnc1)Nc1cc(Cl)cc(Cl)c1,-0.7,?,25.1µM*,?
Cc1c(O)c(CN2CCCC2)cc2c1oc(=O)c1ccccc12,-0.8,-13.8%,10.0%,-9.8%
COc1ccccc1CNC(=O)C1CCCN(c2nc3ccccc3n3cccc23)C1 (stereo not drawn),nt,-1.7%,-0.4%,4.7%
O=C(/C=C/c1cccs1)NC(=S)NNC(=O)c1ccccc1O,7.0,?,5.8%,14.1µM*
CC1=C(C(=O)O)N2C(=O)[C@@H](NC(=O)[C@@H](N)c3ccccc3)[C@@H]2SC1,4.6,nt,nt,nt
COc1cc(C=Nc2cccc(C)c2)c(O)c([N+](=O)[O-])c1,-9.2,-6.3%,-3.6%,7.94µM*
O=C(O)c1ccc(S(=O)(=O)/N=C2\C=C(Nc3ccccc3F)C(=O)c3ccccc32)cc1,-45.4*,nt,nt,nt
COCCCNC(=O)CSc1nc2cc3c(cc2c(=O)n1CCCCCC(=O)NCc1ccc(OC)cc1)OCO3,nt,13.6%,-6.3%,16.0%
Cc1nc2c3ccccc3nc(NNC(=O)CCC(=O)N3CCN(c4cc(Cl)ccc4C)CC3)n2n1,nt,-23.2%,-7.0%,?
CCO/C=C1/C(=O)N(Cc2ccccc2)C(=O)c2ccccc21,-44.4*,-5.4%,-5.5%,-11.5%
CC(=O)Nc1ccc(S(=O)(=O)NC2=C(N3CCN(C)CC3)C(=O)c3ccccc3C2=O)cc1,-51.8*,nt,nt,nt
Cc1cccc(/N=C/c2sc3ccccc3c2O)n1,-3.1,25.1µM*[fluorescent],?,5.62µM*
CCn1c(CN2CCC(C)CC2)nc2cc(NC(=O)COc3ccc([N+](=O)[O-])cc3)ccc21,nt,-15.0%,-2.2%,-3.9%
CCOC(=O)CSc1nc2sc3c(c2c(=O)n1Cc1ccccc1)CCC(C(C)(C)C)C3 (stereo not drawn),nt,0.3%,-3.2%,0.9%
O=C(CSc1nc2ccccc2n1Cc1ccccc1)N1CCN(c2ccc(F)cc2)CC1,nt,-15.4%,6.1%,-19.5%
N#CC1=C(SCC(=O)c2ccc(Br)cc2)NC2=C(C(=O)CCC2)C1c1ccco1 (stereo not drawn),-0.7,?,-15.0%,14.1µM*
